# Experimental data published in PubChem BioAssay (Tox21).
# Values joined by “and” are separate entries in the source; they are usually repeats but may differ in a detail not shown here. Equal values may be shown once. Results filed as inconclusive are left out. A call without a number means that no potency is given here. Where a structure was tested more than once in an assay, its records may differ in their call. Active and inactive are the calls of the source. The call rests on the fitted dose curve; in most records, active means well fitted cell-killing curve with a large enough effect in the repeat runs; inconclusive means weak or mixed curves; inactive means no such curve, though single readings can be large or run the other way.
# Test: qHTS assay to identify small molecule agonists of the peroxisome proliferator-activated receptor delta (PPARd) signaling pathway - cell viability counter screen (AID 743211); further: nearly all actives have a fitted effect of over 55% in size
# Settings: PPARd-bla HEK293H viability, CellTiter-Glo luminescence, 17 h; series mostly up to 62.6 µM
# Procedure, shortened: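 HEK293H PPARd-bla, 3000 cells/well; 5 h preincubation 37C/5% CO2; cpd in DMSO, 17 h 37C; B/G FRET substrate 2 h RT; CellTiter-Glo 30 min RT, luminescence.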
# Potency means the concentration at half of the fitted maximal effect.
row,SMILES,Potency
1,CCN(N=O)C(N)=O,inactive
2,Cc1c(COC(=O)[C@@H]2[C@H](/C=C(\Cl)C(F)(F)F)C2(C)C)cccc1-c1ccccc1,inactive
3,CC(C)c1ccc(CO)cc1,inactive
4,O=[N+]([O-])c1c(Cl)c(Cl)c(Cl)c(Cl)c1Cl,inactive
5,CC(C)C(=O)OCC(C)(C)C(OC(=O)C(C)C)C(C)C (centres undefined),inactive
6,C#CCOS(=O)OC1CCCCC1Oc1ccc(C(C)(C)C)cc1 (centres undefined),inactive and 24.5 µM (active)
7,CCOc1cc(C=O)ccc1O,inactive
8,COc1ccc(C(CN(C)C)C2(O)CCCCC2)cc1 (centres undefined),inactive
9,CCOP(=S)(OCC)O/N=C(\C#N)c1ccccc1,inactive
10,COC(=O)c1sccc1S(=O)(=O)NC(=O)Nc1nc(C)nc(OC)n1,inactive
11,CCOc1cc(Oc2ccc(C(F)(F)F)cc2Cl)ccc1[N+](=O)[O-],inactive
12,NCc1cccnc1,inactive
13,NC(=S)Nc1ccccc1,inactive
14,O=P(Oc1ccccc1)(Oc1ccccc1)Oc1ccccc1,24.4 µM (active)
15,Nc1c(Cl)cc([N+](=O)[O-])cc1Cl,inactive
16,CC(C)Oc1cc(-n2nc(C(C)(C)C)oc2=O)c(Cl)cc1Cl,15.5 µM (active)
17,O=Cc1ccco1,inactive

row,SMILES,Potency
1,N[C@@H](Cc1ccc(N(CCCl)CCCl)cc1)C(=O)O,inactive
2,Oc1cc(Cl)ccc1Oc1ccc(Cl)cc1Cl,20 µM (active) and 15 µM (active)
3,Nc1ccc(Cl)cc1N,inactive
4,CCCCCc1cc(O)cc(O)c1,inactive
5,ClC1C(Cl)C(Cl)C(Cl)C(Cl)C1Cl (centres undefined),inactive
6,C=C(C)C(=O)OCC1CO1 (centres undefined),inactive
7,O=C(CCl)c1ccccc1,inactive
8,C=C(C)[C@H]1Cc2c(ccc3c2O[C@@H]2COc4cc(OC)c(OC)cc4[C@@H]2C3=O)O1,inactive
9,CCC(=O)O[C@H]1CC[C@H]2[C@@H]3CCC4=CC(=O)CC[C@]4(C)[C@H]3CC[C@]12C,49 µM (active) and inactive
10,CCCCCCCCOC(=O)c1ccccc1C(=O)OCCCCCCCC,inactive
11,CCCCC(CC)COC(=O)c1ccc(C(=O)OCC(CC)CCCC)c(C(=O)OCC(CC)CCCC)c1 (centres undefined),inactive
12,Nc1ccncc1,inactive
13,CC(C)(C)c1ccccc1O,inactive
14,c1nc[nH]n1,inactive
15,Nn1cnnc1,inactive
16,Cc1ccccc1[N+](=O)[O-],inactive
17,O=S(=O)(Oc1ccc(Cl)cc1)c1ccc(Cl)cc1,inactive
